The text below walks through data of PubChem BioAssay (NCI).

This is part of a sample that, as a whole, favours compounds with a hit. Of some 83,000 tested, about 20% had one in any assay.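 Method: cells in 96-well plates; compound added at one concentration; 48 h incubation; percent growth measured; values under 10 scored active.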 Values without a mark were called inactive. Activity calls are given as the source filed them.

Test systems include SK-MEL-2 melanoma; EKVX NSCLC; SN12C renal; UO-31 renal; TK-10 renal; ACHN renal; CAKI-1 renal; A498 renal; CCRF-CEM leukemia; MOLT-4 leukemia; RPMI-8226 leukemia; OVCAR-8 ovarian; OVCAR-5 ovarian; OVCAR-4 ovarian; SK-OV-3 ovarian; IGROV1 ovarian; OVCAR-3 ovarian; HS 578T breast; NCI/ADR-RES ovarian; SR leukemia.
Holding throughout (test): NCI-60 one-dose screen, 48 h (100 = growth as untreated, 0 = no growth, -100 = all killed)
Conditions in all cases: 10 µM unless noted

As to `COc1ccc(S(=O)(=O)N2CCN(C)CC2)cc1NC(=O)c1[nH]c(C)c2c1CCCCC2=O`, the growth was 79.6% with SK-MEL-2 melanoma; 58.4% with EKVX NSCLC; 60.4% in the test on SN12C renal; 37% with UO-31 renal; 33.4% in the test on TK-10 renal; 58.6% in the test on ACHN renal. The growth was 21.2% in the test on CAKI-1 renal; 60.9% with A498 renal; 75.5% in the test with CCRF-CEM leukemia; 81.4% with MOLT-4 leukemia; 32.6% in the test with RPMI-8226 leukemia; 63% in the test on OVCAR-8 ovarian. Further, the growth was 59.5% in the test with OVCAR-5 ovarian; 57% in the test with OVCAR-4 ovarian; 44.7% in the test with SK-OV-3 ovarian; 47% in the test on IGROV1 ovarian; 66.6% in the test on OVCAR-3 ovarian; 28.9% in the test on HS 578T breast. In addition, in the test with NCI/ADR-RES ovarian, the growth was 96.9%.
Take `CC(C)(C)c1cc(C(C)(C)C)cc(S(=O)(=O)Nc2cc3ccccc3cc2C(=O)NCCN)c1`: the growth was 62.3% in the test on SK-MEL-2 melanoma; 89.5% in the test with EKVX NSCLC; 46.6% with SN12C renal; 53.2% in the test with UO-31 renal; 78.8% with TK-10 renal; 70.9% in the test on ACHN renal. Besides, the growth is 64% in the test on CAKI-1 renal; -2.57% (active) with A498 renal; 57.7% in the test with CCRF-CEM leukemia; 77% with MOLT-4 leukemia; -32.1% (active) in the test on SR leukemia; -5.61% (active) in the test with RPMI-8226 leukemia. Also, the growth was 5.01% (active) in the test on OVCAR-8 ovarian; 94.8% in the test with OVCAR-5 ovarian; 70.6% in the test on OVCAR-4 ovarian; 62.3% with IGROV1 ovarian; 70.5% with OVCAR-3 ovarian; 73.2% with HS 578T breast. Also, in the test on NCI/ADR-RES ovarian, the growth was 82%.
For `COc1ccc(-c2cc(NC(=O)Nc3ccc4ncsc4c3)no2)cc1`, the growth is 112% in the test on SK-MEL-2 melanoma; 95.9% in the test with EKVX NSCLC; 96.3% in the test with SN12C renal; 106% in the test with UO-31 renal; 104% in the test with TK-10 renal; 99.6% with ACHN renal. The growth is 91% in the test with CAKI-1 renal; 100% in the test with A498 renal; 106% with CCRF-CEM leukemia; 96.1% with MOLT-4 leukemia; 92.6% in the test with RPMI-8226 leukemia; 102% with OVCAR-8 ovarian. For the same compound, the growth with OVCAR-5 ovarian was 98.6%; with OVCAR-4 ovarian, 96.2%; in the test on SK-OV-3 ovarian it was 118%; in the test on IGROV1 ovarian it was 107%; in the test on OVCAR-3 ovarian, 114%; with HS 578T breast, 93.3%. Moreover, the growth with NCI/ADR-RES ovarian is 106%.
As to `CCC(=O)c1ccc(Cl)s1`, the growth is 102% in the test with SK-MEL-2 melanoma; 117% in the test with EKVX NSCLC; 101% in the test with SN12C renal; 98% in the test with UO-31 renal; 103% in the test with TK-10 renal; 107% with ACHN renal. In addition, the growth with CAKI-1 renal was 102%; with A498 renal it was 98.4%; in the test with CCRF-CEM leukemia, 101%; with MOLT-4 leukemia, 94%; in the test on RPMI-8226 leukemia, 104%; with OVCAR-8 ovarian, 101%. The growth was 105% in the test on OVCAR-5 ovarian; 109% in the test on OVCAR-4 ovarian; 114% with SK-OV-3 ovarian; 118% in the test with IGROV1 ovarian; 112% in the test on OVCAR-3 ovarian; 103% in the test on HS 578T breast. Moreover, in the test with NCI/ADR-RES ovarian, the growth is 104%.
Turning to `CCCOc1ccc2nc(NC(=O)OC)[nH]c2c1`, the growth is -1.33% (active) in the test with SK-MEL-2 melanoma; 57.1% with EKVX NSCLC; 23.2% in the test with SN12C renal; 37.5% with UO-31 renal; 35.7% in the test with TK-10 renal; 31.5% in the test with ACHN renal. For the same compound, the growth is 51.7% in the test with CAKI-1 renal; 9.31% (active) with A498 renal; 7.62% (active) in the test with CCRF-CEM leukemia; 17.7% in the test on MOLT-4 leukemia; 7.83% (active) with RPMI-8226 leukemia; 3.91% (active) in the test on OVCAR-8 ovarian. In addition, the growth with OVCAR-5 ovarian is 39.2%; with OVCAR-4 ovarian it was 53.3%; in the test on SK-OV-3 ovarian it was 4.92% (active); in the test with IGROV1 ovarian, 36.9%; with OVCAR-3 ovarian, -46.8% (active); in the test on HS 578T breast, 29.8%. In addition, the growth in the test on NCI/ADR-RES ovarian was -6.3% (active).
With `Cc1nc(/N=C(\N)NC(=O)Nc2cccc([N+](=O)[O-])c2)sc1C`, the growth is 88.1% in the test on SK-MEL-2 melanoma; 77.3% in the test with EKVX NSCLC; 86.9% in the test on SN12C renal; 83% with UO-31 renal; 110% with TK-10 renal; 92% with ACHN renal. Moreover, the growth in the test on CAKI-1 renal was 58.3%; in the test on A498 renal it was 57.2%; in the test with CCRF-CEM leukemia, 69.1%; with MOLT-4 leukemia, 51.5%; with RPMI-8226 leukemia, 74.3%; with OVCAR-8 ovarian, 100%. Moreover, the growth is 91.5% with OVCAR-5 ovarian; 88.6% in the test with OVCAR-4 ovarian; 101% in the test on SK-OV-3 ovarian; 76.1% in the test on IGROV1 ovarian; 95.9% in the test with OVCAR-3 ovarian; 74.5% in the test with HS 578T breast. The growth in the test on NCI/ADR-RES ovarian was 46.2%.
`Cn1c(=O)c2c(nc3n(-c4ccc(Cl)cc4Cl)c(Sc4nc(-c5ccccc5)c(C#N)c(=O)[nH]4)cn23)n(C)c1=O`: the growth with SK-MEL-2 melanoma is 99%; in the test on EKVX NSCLC it was 59.5%; in the test with SN12C renal it was 33%; in the test with UO-31 renal it was -1.67% (active); in the test with TK-10 renal it was 5.58% (active); in the test with ACHN renal it was 14.2%. Besides, the growth was 59.4% with CAKI-1 renal; 33.5% with A498 renal; 47.7% in the test with CCRF-CEM leukemia; 75.8% in the test with MOLT-4 leukemia; 59.3% in the test with RPMI-8226 leukemia; 34.2% in the test with OVCAR-8 ovarian. Also, the growth was 29.3% in the test with OVCAR-5 ovarian; -33.1% (active) in the test with OVCAR-4 ovarian; 39.7% in the test on SK-OV-3 ovarian; 55.6% with IGROV1 ovarian; -15.5% (active) in the test on OVCAR-3 ovarian; 11.5% in the test with HS 578T breast. Moreover, the growth in the test on NCI/ADR-RES ovarian is 43.9%.
`COc1cc2c(cc1-c1c(C)noc1C)ncc1nc(C3CCOCC3)n([C@H](C)COC(F)F)c12`: the growth with SK-MEL-2 melanoma was 67%; in the test on EKVX NSCLC, 50.4%; with SN12C renal it was 57%; with UO-31 renal it was 15.7%; in the test on TK-10 renal it was 25.3%; in the test on ACHN renal, 34.6%. The growth is 26.7% in the test with CAKI-1 renal; -13.5% (active) in the test with A498 renal; 48.3% with CCRF-CEM leukemia; 46.6% in the test with MOLT-4 leukemia; 18% with RPMI-8226 leukemia; 42.6% in the test with OVCAR-8 ovarian. Besides, the growth in the test on OVCAR-5 ovarian is 68.4%; in the test on OVCAR-4 ovarian, 47.9%; with SK-OV-3 ovarian, 1.35% (active); in the test with IGROV1 ovarian, 58.8%; in the test with OVCAR-3 ovarian, 35.2%; in the test with HS 578T breast, 16.8%. In addition, the growth with NCI/ADR-RES ovarian is 38.4%.
